Source: PubChem (National Center for Advancing Translational Sciences (NCATS))
This is a sample that favours compounds with a hit; in the whole collection about 11% have one here.
PNC inhibitor: blocks assembly of the perinucleolar compartment | PC3M PTB-GFP, PNC prevalence imaging, 16 h; hits give low values | activity change (PNC), negative = inhibition, % at 10 µM | 140,000 compounds, 3.1% hits;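 active = readout at or below -70, meaning at least 70% loss of cells showing the perinucleolar compartment, a nuclear body marking cancer cells; inconclusive = readout between -30 and a set limit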
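Compounds are pinned in duplicate onto adhered PC3M cells stably expressing GFP-tagged PTB and incubated 16 h at 37 C. Cells are then fixed, nuclei stained with Hoechst, and PNC-positive cells counted.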
HPGD block: blocks human HPGD enzyme activity; P15428; purified HPGD, NADH fluorescence kinetic, PGE2 substrate; Potency, µM, hits mostly inhibitors; 150,000 compounds, 4.3% hits; AID 894
Target sequence (P15428 whole entry, looked up): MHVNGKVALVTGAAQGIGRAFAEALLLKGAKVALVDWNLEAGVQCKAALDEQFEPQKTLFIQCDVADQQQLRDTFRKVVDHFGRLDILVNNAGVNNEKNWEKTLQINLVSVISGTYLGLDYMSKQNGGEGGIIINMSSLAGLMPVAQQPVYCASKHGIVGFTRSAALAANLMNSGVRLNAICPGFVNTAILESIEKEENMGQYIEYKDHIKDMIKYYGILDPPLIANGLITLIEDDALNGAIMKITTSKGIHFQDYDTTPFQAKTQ
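NADH formation kinetics: reaction with 30 uM PGE2 and 1 mM NAD+ (final), 20 nM enzyme, Tris-HCl pH 8 with Tween 20, after 15 min compound preincubation at room temperature. Fluorescence change, last versus first of five reads.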
ALDH1A1 inh: inhibitors of human aldehyde dehydrogenase 1A1; 220,000 compounds, 7.3% hits; Potency, µM (highest dose often 75.3 µM), hits mostly inhibitors; AID 1030; Purified ALDH1A1, NADH fluorescence, propionaldehyde substrate; P00352
Numbers stand for hits; . = inactive; ? = inconclusive; / = not tested or not shown; [ ] = remark or other dose. Unless noted, calls come from the whole dose curve; as a rule, active = well fitted inhibition curve with a large enough effect (not every such curve was filed as active); inconclusive = small, poorly fitted or top-dose-only effect, or another doubt; inactive = no such curve, though single readings can be large or run the other way.

SMILES	PNC inhibitor	HPGD block	ALDH1A1 inh
N#Cc1cnn(-c2cccc(Cl)c2)c1N	/	/	.
CCCCNC(=O)c1ccc(NC(=O)C2CCCO2)cc1 (stereo not drawn)	.	?	.
COc1cc(NC(=S)NC2CC2)c(OC)cc1Cl	?	.	?
O=C(c1cc2ccccc2cc1OCC(O)CN1CCCCC1)N1CCCCC1 (stereo not drawn)	.	11.2µM	?
CC1(C(=O)O)C=CCN1C(=O)c1ccccc1 (stereo not drawn)	?	.	.
O=C1NC2(CCCCC2)NN1c1ccccc1	.	.	.
Cc1ccc(N=Cc2nc(-c3ccco3)oc2O)cc1	.	.	?
CC1(C)CC(=O)C(C(c2ccncc2)C2C(=O)CC(C)(C)CC2=O)C(=O)C1	-86.7	.	.
COc1ccc(C(NC(=O)C(C)C)c2c(O)ccc3ccccc23)cc1OC (stereo not drawn)	.	.	.
CCOc1ccccc1NC(=O)C(=O)NCCC1=CCCCC1	/	/	.
Cc1cccc2cc(CN(Cc3ccccc3)C(=O)c3cccc(F)c3)c(Cl)nc12	.	.	8.9µM
COc1ccc(N2C(=O)C3[C@@H](C2=O)C2(Cl)C(Cl)=C(Cl)C3(Cl)C2(OC)OC)cc1 (stereo partly drawn)	.	.	.
NS(=O)(=O)c1ccc(CCNC(=O)/C=C/c2ccccc2[N+](=O)[O-])cc1	/	/	.
S=C(NCc1ccccc1)N1CCn2cccc2C1c1cccnc1 (stereo not drawn)	/	/	3.5µM
O=C(O)c1ccc(Cn2nnc3sc4c(c3c2=O)CCCC4)cc1	/	/	.
O=C1c2ccccc2C(=O)C1(O)O	/	.	1.19µM
CC1(C)CC(=O)C(/C=N/c2ncccc2C(=O)O)=C(O)C1	.	?	12.6µM
COc1ccc(Cl)cc1NC(=O)CN1C(=O)CCS(=O)(=O)c2ccccc21	-100	.	.
COc1ccc(C)cc1NC(=O)CN1CCN(C/C=C/c2ccccc2)CC1	.	.	.
CCCCN(C)C1CCN(C(=S)Nc2cccc(SC)c2)CC1	/	/	.
O=C(NCCOc1ccccc1)C(c1ccccc1)c1ccccc1	.	.	.
O=C(c1cc(C(F)(F)F)cc(C(F)(F)F)c1)N1CCC2(CC1)CN(c1ncccn1)C2	/	.	.
CN(C)CCNC(=O)COc1cccc(Cl)c1	.	/	.
Cc1ccc(S(=O)(=O)CCC(=O)NCc2ccco2)cc1	.	.	?
CCOC(=O)C1=C(c2ccccc2)N=C2SCC(=O)N2C1c1ccc(OC)c(OC)c1 (stereo not drawn)	.	.	.
SMILES	PNC inhibitor	HPGD block	ALDH1A1 inh
CC(C)Cn1c(-c2csc3c2CCCC3)n[nH]c1=S	.	28µM	35µM
CC(C)C(=O)N1CCc2cc(-c3csc(N)n3)ccc21	.	20µM	14.1µM
CCOc1ccc(S(=O)(=O)N(CC)CC)cc1NS(=O)(=O)c1ccc(F)c(F)c1F	.	.	?
Cn1ccnc1C1CCCCN1C(=O)c1cc(COc2ccc(F)cc2Cl)on1 (stereo not drawn)	/	/	.
O=C(CSc1nnc(NC(=O)C2CC2)s1)NCc1ccco1	.	.	?
NS(=O)(=O)c1ccc(CCNC(=O)CSc2nc3ccccc3c(=O)n2CCC(=O)N2CCCCC2)cc1	/	/	7.9µM
COC(=O)[C@@]1(Cc2ccc(OC)cc2)[C@H]2c3cc(C(=O)N(C)C)n(Cc4ccc(C)c(F)c4F)c3C[C@H]2CN1C(=O)c1ccccc1	/	.	.
CCCCOc1ccc(C(=O)N2CCCCCC2)cc1	.	0.79µM	?
COc1ccccc1CNC(=O)C1CC(=O)N(c2ccc(C)c(C)c2)C1 (stereo not drawn)	-81	.	6.3µM
CCCc1cc(=O)[nH]c(SCC(=O)N(Cc2ccccc2)C(C)C)n1	.	.	?
COc1ccc(S(=O)(=O)n2nc(OC(=O)c3cccs3)cc2NC(=O)c2cccs2)cc1	/	/	.
O=Nc1c(O)[nH]c2ccccc12.[Cu].[O-]/N=C1/C(=[OH+])Nc2ccccc21	/	.	.[13.5 µM]
C1=CC2CC1CC2CN1CCN(Cc2ccccc2)CC1 (stereo not drawn)	.	.	?
Cc1ncc(CO)c(C=O)c1O	/	.	.
COC(=O)c1[nH]c2c(c1C)C(=O)CC(c1ccc(C)cc1)C2 (stereo not drawn)	.	.	.
CCn1c(SCC(=O)Nc2ccc3c(c2)oc2ccccc23)nnc1-c1ccc(N)cc1	?	?	25.1µM
N#CC1=C(N)N(c2ccc(Br)cc2)C2=C(C(=O)CCC2)C1c1cccnc1 (stereo not drawn)	?	.	.
CSc1nc2sc3c(c2c(=O)n1C)CCCC3	-87.4	.	?
Nc1ccc(S(=O)(=O)O)cc1	/	.	32µM
Cc1cc(C)nc(-n2nc(C)cc2NC(=O)CNCc2ccccc2)n1	.	.	8.9µM
COc1ccc(Cl)cc1NC(=O)C(OC)c1ccccc1 (stereo not drawn)	/	/	1.58µM
Nc1[nH]c(=O)nc2c1ncn2[C@H]1O[C@@H](CO)[C@@H](O)[C@@H]1O	/	.	.[13.5 µM]
O[C@@H](COc1ccc(Cl)cc1Cl)CN1CCCC1	/	.	.[13.5 µM]
CC1=CC(C)(C)N2C(=O)C3(C(C#N)=C(N)Oc4cc(O)ccc43)c3cccc1c32 (stereo not drawn)	.	.	.
Cc1cccc(C)c1NC(=O)C(c1ccccc1)N1CCOCC1 (stereo not drawn)	?	.	.
SMILES	PNC inhibitor	HPGD block	ALDH1A1 inh
CC(=O)c1cccc(NC(=S)NC(=O)c2ccc(Cl)cc2)c1	.	.	25µM
CC(C)(C)NC(=O)C(c1ccsc1)N(CCc1ccccc1)C(=O)Cn1nnc2ccccc21 (stereo not drawn)	-89	.	?
Cc1ccc(/C(N)=N/OC(=O)c2cccs2)cc1	.	.	.
Cn1ncc(Cl)c1C(=O)Nc1ccncc1	?	.	.
CSCCC(NC(C)=O)C(=O)Oc1ccc2c3c(c(=O)oc2c1)CCCC3 (stereo not drawn)	.	?	?
CCOC(=O)Cc1csc(NC(=O)NC2(C(F)(F)F)Oc3ccccc3O2)n1	.	35µM	.
Cc1cc(C)c2cc(C(O)c3nnnn3Cc3ccccc3)c(=O)[nH]c2c1 (stereo not drawn)	.	.	.
Cc1ccccc1Nc1nc(N)nc(CSc2nc3ccccc3c(=O)n2C)n1	.	.	.
COc1ccc(/C=C/C(=O)OCCC(C)C)cc1	/	.	.
Cc1ccc(S(=O)(=O)/N=C(\CN2CCCCC2)N2CCOCC2)cc1	.	.	11µM
Cc1ccc(-n2c(CNC(=O)c3cccs3)nnc2SCC(=O)NO)cc1	/	/	.
CCCn1c(C)nc2c(Nc3ccccc3)nc(C)nc21	/	.	.
COc1ccc(C2C3=C(Nc4ncnn42)c2ccccc2CC3)cc1OC (stereo not drawn)	.	.	.
O=C(Cc1ccccc1[N+](=O)[O-])NCc1ccccc1Cl	.	.	.
O=C(O)C(Cc1ccccc1)N1C(=O)c2ccccc2C1=O (stereo not drawn)	.	.	.
O=P1(O)Oc2c(c(-c3ccccc3)cc3ccc4ccccc4c23)-c2c(-c3ccccc3)cc3ccc4ccccc4c3c2O1	/	.	.
Brc1ccc(OCCCN2CCOCC2)cc1	.	.	.
